The sample as a whole holds a higher share of hits than the screen did.
T cruzi growth-1: blocks T. cruzi growth in NIH3T3 culture; T. cruzi beta-gal in NIH3T3, GalScreen luminescence, 90 h; inhibition, % at 8.34 µM; 77,000 compounds, 5.9% hits;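 active = mean inhibition above about 93%, with at least 55% of replicates each passing it, limit read from the data, passing the limit was not always enough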
C diff HTS: blocks growth of Clostridium difficile. Clostridium difficile clinical isolate growth, OD600, 24 h; hits give low values. growth activity, negative = inhibition, % at 16 µg/mL (by protocol). 86,000 compounds, 0.25% hits. AID 1259249;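 active = mean growth activity at or below -80% and every replicate also at or below -80%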
T cruzi growth-2: Trypanosoma cruzi proliferation inhibition. T. cruzi beta-gal in NIH3T3, GalScreen luminescence, 90 h. AID 651739. 5,600 compounds, 72% hits. shares compounds with T cruzi growth-1. inhibition, % at 8.35 µM;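 active = mean replicate inhibition above about 95% and at least 55% of replicates individually reaching it, limit read from the data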
T cruzi growth-3: Trypanosoma cruzi proliferation inhibition; shares compounds with T cruzi growth-1; T. cruzi beta-gal in NIH3T3, GalScreen luminescence, 90 h; inhibition, % at 2.09 µM; 5,600 compounds, 21% hits;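 active = mean inhibition above about 95%, with at least 55% of replicates also reaching it, limit read from the data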
NIH3T3 tox: NIH/3T3 (mouse) viability loss. cytotoxicity (signal decrease), % at 8.35 µM. 5,600 compounds, 14% hits. shares compounds with T cruzi growth-1. NIH/3T3 viability, CellTiter-Glo ATP luminescence, 90 h. AID 651742;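 active = mean signal decrease across replicates above about 35% based on untreated-well scatter, with enough replicates individually passing, limit read from the data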
3T3 cytotox 2: NIH/3T3 (mouse) viability loss. shares compounds with T cruzi growth-1. NIH/3T3 viability, CellTiter-Glo ATP luminescence, 90 h. inhibition, % at 24.9 µM. 5,600 compounds, 56% hits. AID 651744;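 active = mean loss of cell viability signal at or above a set limit, and enough replicates individually reaching it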
Hits are given with their value; ! = not confirmed by another sample.

COc1ccccc1-c1ccc2c(c1)[C@H]1[C@H](CCN1C(=O)C1CC1)[C@H](CO)N2 was read as T cruzi growth-1 inactive and C diff HTS inactive.
For O=C(C[C@@H]1C[C@@H]2c3cc(NC(=O)c4ccc5c(c4)OCO5)ccc3O[C@@H]2[C@H](CO)O1)NCC(F)(F)F the results were T cruzi growth-1 inactive and C diff HTS inactive.
COc1ccc(S(=O)(=O)N(C)C[C@H]2Oc3c(NC(=O)c4nc5ccccc5s4)cccc3C(=O)N([C@@H](C)CO)C[C@H]2C)cc1 was read as T cruzi growth-1 inactive and C diff HTS inactive.
For C[C@H]1CN([C@@H](C)CO)C(=O)CCCn2cc(nn2)CO[C@@H]1CN(C)Cc1cccc(O)c1 the results were T cruzi growth-1 inactive.
Screening COc1ccc(C#Cc2ccc3c(c2)[C@H]2[C@H](CCN2C(=O)C2CC2)[C@@H](CO)N3)cc1 returned T cruzi growth-1 116, C diff HTS inactive, T cruzi growth-2 inactive, T cruzi growth-3 inactive, NIH3T3 tox inactive and 3T3 cytotox 2 inactive.
Screening CCCC#Cc1ccc([C@@H]2[C@@H](CO)N(C(=O)C3CCOCC3)[C@H]2C#N)cc1 returned T cruzi growth-1 inactive and C diff HTS inactive.
`C[C@@H]1CN([C@@H](C)CO)C(=O)c2cc(NC(=O)c3ccncc3)ccc2O[C@@H](C)CCCCO[C@@H]1CN(C)C(=O)c1ccccc1` gave T cruzi growth-1 inactive and C diff HTS inactive.
O=C(c1cccc(F)c1)N1CCCCN2[C@H](CO)[C@@H](c3ccc(-c4ccccc4)cc3)[C@@H]2C1 was read as T cruzi growth-1 105.7, C diff HTS inactive, T cruzi growth-2 106.4, T cruzi growth-3 inconclusive, NIH3T3 tox inactive and 3T3 cytotox 2 59.2.
For C[C@H](NC(=O)C[C@H]1C=C[C@H](NC(=O)C2CCC2)[C@@H](CO)O1)c1ccccc1 the results were T cruzi growth-1 inactive.
`COc1ccc(NC(=O)N(C)C[C@@H]2OCCCC[C@@H](C)Oc3ccc(NS(=O)(=O)c4ccc(C)cc4)cc3C(=O)N([C@@H](C)CO)C[C@H]2C)cc1` gave T cruzi growth-1 inactive.
C[C@H](CO)N1C[C@H](C)[C@@H](CN(C)S(=O)(=O)c2ccc(F)cc2)OCCCC[C@H](C)Oc2ccc(N(C)C)cc2C1=O was read as T cruzi growth-1 inactive and C diff HTS inactive.
Screening C[C@@H]1CN([C@H](C)CO)S(=O)(=O)c2ccc(C3=CCCCC3)cc2O[C@H]1CN(C)S(=O)(=O)c1ccc(F)cc1 returned T cruzi growth-1 122.2, C diff HTS inactive, T cruzi growth-2 102.7, T cruzi growth-3 inactive, NIH3T3 tox 42.1 and 3T3 cytotox 2 87.8.
For C/C=C/c1ccc2c(c1)O[C@H](CN(C)C(=O)Nc1ccc(C(F)(F)F)cc1)[C@H](C)CN([C@@H](C)CO)S2(=O)=O the results were T cruzi growth-1 inconclusive, C diff HTS inactive, T cruzi growth-2 99, T cruzi growth-3 inactive, NIH3T3 tox 46 and 3T3 cytotox 2 69.
For C[C@@H]1CCCCO[C@@H](CN(C)Cc2ccc(C(F)(F)F)cc2)[C@@H](C)CN([C@H](C)CO)C(=O)c2cc(NC(=O)Nc3cccc4ccccc34)ccc2O1 the results were T cruzi growth-1 102, C diff HTS inactive, T cruzi growth-2 104, T cruzi growth-3 inactive, NIH3T3 tox inactive and 3T3 cytotox 2 inactive.
COc1cccc(-c2ccc3c(c2)O[C@H](CN(C)Cc2cccnc2)[C@H](C)CN([C@H](C)CO)S3(=O)=O)c1 was read as T cruzi growth-1 112, C diff HTS inactive, T cruzi growth-2 97, T cruzi growth-3 inactive, NIH3T3 tox 54 and 3T3 cytotox 2 64.
`COCC(=O)N1[C@H](CO)[C@H](c2ccccc2-c2cccc(OC)c2)[C@@H]1C#N` gave C diff HTS inactive.
`CC(C)NC(=O)N1CC2(C1)[C@H](c1ccccc1)[C@@H](CO)N2Cc1ccccc1` gave C diff HTS inactive.
COc1cccc(-c2ccc3c(c2)O[C@H](CN(C)Cc2cccnc2)[C@@H](C)CN([C@@H](C)CO)S3(=O)=O)c1 was read as T cruzi growth-1 119, C diff HTS inactive, T cruzi growth-2 105, T cruzi growth-3 106, NIH3T3 tox inconclusive and 3T3 cytotox 2 60.
